Laboratory results taken from PubChem BioAssay.

Assay: compounds altering circadian rhythm period length – cell-based, LOPAC library, luminescence reporter (AID 2774);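 further: values are relative to mean of DMSO wells on each plate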
Details: circadian reporter cells, at 7 µM, actives lie on both sides; call rule not given here

Period change, inactive:
O=C(Nc1cc(C(=O)Nc2ccc(S(=O)(=O)O)cc2S(=O)(=O)O)cc(C(=O)Nc2ccc(S(=O)(=O)O)cc2S(=O)(=O)O)c1)Nc1cc(C(=O)Nc2ccc(S(=O)(=O)O)cc2S(=O)(=O)O)cc(C(=O)Nc2ccc(S(=O)(=O)O)cc2S(=O)(=O)O)c1 -0.05 h, CC(C)[C@@H](CO)Nc1nc(Nc2cccc(Cl)c2)c2ncn(C(C)C)c2n1 -0.115 h, COc1ccccc1NC(=O)Nc1nc(-c2cccnc2)nc2ccccc12 -0.005 h, CC(N)=NCCC[C@H](N)C(=O)O 0.025 h, CC(C)[C@@H]1NC(=O)[C@H](CCCCN)NC(=O)[C@@H](Cc2c[nH]c3ccccc23)NC(=O)[C@H](Cc2ccc(O)cc2)NC(=O)[C@H](C)N(C)C(=O)[C@H](Cc2ccccc2)NC1=O -0.2 h, C[N+](C)(C)CCC(=O)c1cccc2ccccc12 -0.475 h, NC(=S)NCCCC(N)C(=O)O (centres undefined) -0.05 h, CCCCN1CCC(COC(=O)c2cc(Cl)c(N)c3c2OCCO3)CC1 -0.095 h, CC(=O)NCCc1ccc(O)c(O)c1 -0.045 h, COc1cc(C(O)CO)ccc1O (centres undefined) (tested in a mixture with another compound) 0.16 h, C[C@@H](NC(=O)/C(C#N)=C/c1ccc(O)c(O)c1)c1ccccc1 0.095 h, O=C(O)CCC(NC(=O)c1ccccc1C(=O)O)C(=O)O (centres undefined) -0.08 h, COc1ccccc1N1CCN(CCCCNS(=O)(=O)c2cccc3c(N(C)C)cccc23)CC1 0.125 h, Cc1cc(N)c2ccccc2[n+]1CCCCCCCCCCCCCC[n+]1c(C)cc(N)c2ccccc21 0.11 h, NCCCCNS(=O)(=O)c1cccc2c(Cl)cccc12 0.09 h, OC[C@H]1O[C@@H](n2cnc3c(NCCc4ccccc4)ncnc32)C(O)[C@H]1O (some centres undefined) 0.19 h, OC[C@H]1O[C@@H](n2cnc3c(N[C@H]4CC5CCC4C5)ncnc32)[C@H](O)[C@@H]1O (some centres undefined) -0.33 h, CC(C)C[C@H](N)CSSC[C@@H](N)CC(C)C -0.095 h, CCCC(=O)NCCc1c2n(c3ccc(OC)cc13)Cc1ccccc1-2 0.125 h, CCCn1c(=O)c2[nH]c(-c3ccc(OCC(=O)Nc4ccc(C#N)cc4)cc3)nc2n(CCC)c1=O 0.13 h, NC(=NCc1ccc(Cl)c(Cl)c1)NC(=O)c1nc(Cl)c(N)nc1N 0.175 h, Cc1cc(C)c(NC(=O)C[C@H](CC(=O)O)c2cccc3ccccc23)c(C(=O)N2CCC3(CCCC3)CC2)c1 0.275 h, Nc1ncnc2c1ncn2[C@@H]1O[C@H](C(=O)NC2CC2)[C@H](O)C1O (some centres undefined) -0.165 h, CCn1c(=O)c2[nH]c(-c3ccccc3)nc2n(CC)c1=O -0.165 h, C/C=C1\C(=O)CC2C3CCC4=CC(=O)CC[C@]4(C)C3CC[C@]12C (some centres undefined) 0.03 h, Cn1cnc2c(NC3CCCC3)ncnc21 0.425 h, COc1cc2nc(N3CC=[N+](C(=O)c4ccco4)CC3)nc(N)c2cc1OC 0.01 h, Cc1ccc(C(=O)O[C@H](C(=O)O)[C@H](OC(=O)c2ccc(C)cc2)C(=O)O)cc1 (tested in a mixture with another compound) -0.105 h, OC[C@H]1O[C@@H](n2cnc3c(Nc4ccccc4)ncnc32)C(O)[C@H]1O (some centres undefined) -0.12 h, NC(N)=NCCSSCCN=C(N)N 0.065 h, Cc1ccccc1N1CCN(S(=O)(=O)C[C@]23CCC(CC2NC(=O)[C@@H](N)CCS(C)(=O)=O)C3(C)C)CC1 (some centres undefined) -0.06 h, CCCCCCCCCCCCCCCCCC(=O)NCC(COP(=O)([O-])OCC[N+](C)(C)C)OCC (centres undefined) 0.195 h, CCCCC#Cc1nc(N)c2ncn([C@@H]3O[C@H](C(=O)NCC)[C@@H](O)[C@H]3O)c2n1 -0.015 h, CC1(NCC(O)COc2cccc3[nH]ccc23)CCC(C(C)(C)NC(=O)CBr)CC1 (centres undefined) -0.095 h, COc1cc(OC)cc(C(CNc2ncnc3c2ncn3[C@@H]2O[C@H](CO)[C@H](O)C2O)c2ccccc2C)c1 (some centres undefined) -0.11 h, NC(=NCCC[C@H](N)C(=O)O)NO -0.09 h, CCN(CC)C(C)C(=O)N1c2ccccc2Sc2ccccc21 (centres undefined) 0.095 h, CCCCCCCCCCCCC/C=C/C(O)C(N)CO (centres undefined) 0.015 h, CCNC(=O)C1OC(n2cnc3c(NCc4ccccc4)ncnc32)C(O)C1O (centres undefined) 0.1 h
